# Experimental data published in ChEMBL document CHEMBL3988442, “University of Dundee, Small-Polar-MMV Screening Library” (2021).
# Hit rate of the full screen: of about 69,000 compounds, about 1,000 (1.4%) showed an effect of 50% or more. For the sample, strong results were picked, then their nearest neighbours and some compounds at random.
# Test system: Leishmania donovani
# Experiment: Leishmania intramacrophage assay
# Type: functional, organism-based
# Parameters: scale not given: in the data most compounds retested in dose-response had high values
smiles,measurement,setting,value
FC1(F)CCN(Cc2ccncc2)CC12CCN(c1cccnc1)C2.O=C(O)C(F)(F)F.O=C(O)C(F)(F)F.O=C(O)C(F)(F)F (configuration not stated),Percent Effect,"30.3 µM, […]",38.61%
CC(NCc1ccc(OCC(N)=O)cc1)c1ccc(Cl)cc1.Cl (configuration not stated),Percent Effect,"30.3 µM, […]",32.34%
CCOc1ccccc1NC(=O)CN(C)Cc1ccccc1Cl,Percent Effect,"30.3 µM, […]",52.93%
c1cc2nc(C3CCNCC3)nn2cc1NC1CCC1,Percent Effect,"30.3 µM, […]",33.34%
Cc1c(C(=O)O)cnn1-c1ccc(-c2nc(C3CC3)no2)cn1,Percent Effect,"30.3 µM, […]",11.33%
CC(C)Cc1cc(NC(=O)c2cc(Cl)c[nH]2)n(C)n1,Percent Effect,30 µM,-56.19%
CC(=O)c1ccc(N2CCCC(CO)(Cc3ccccc3F)C2)nc1 (configuration not stated),Percent Effect,"30.3 µM, […]",13.31%
N#Cc1cccnc1N1CCCC(CO)(Cc2ccccc2F)C1 (configuration not stated),Percent Effect,"30.3 µM, […]",2.884%
Nc1cc(N2CCCC(CO)(Cc3ccccc3F)C2)nc(N)n1 (configuration not stated),Percent Effect,"30.3 µM, […]",94.26%
N#Cc1cccc(N2CCCC(CO)(Cc3ccccc3F)C2)n1 (configuration not stated),Percent Effect,"30.3 µM, […]",29.41%
COc1cc(N2CCCC(CO)(Cc3ccccc3F)C2)ncn1 (configuration not stated),Percent Effect,"30.3 µM, […]",63.9%
OCC1(Cc2ccccc2F)CCCN(c2ccc3ccccc3n2)C1 (configuration not stated),Percent Effect,"30.3 µM, […]",23.98%
CC(C)(C)c1cn2nc(N3CCC[C@@H]3CO)sc2n1,Percent Effect,"30 µM, 30.03 µM",20.83%
CN(C)C(=O)N1CCN(C(=O)c2ccc(Cl)c(Cl)c2)C(C)(C)C1,Percent Effect,"30.3 µM, […]",36.34%
CCc1nc(N2CCN(CCOC)CC2)c2cnn(C)c2n1,Percent Effect,"30.3 µM, […]",9.143%
CCNC(=O)CN(CC)C(=O)Cc1csc(C(C)C)n1,Percent Effect,"30.3 µM, […]",17.83%
Cc1ncccc1CNCC1COC2(CCCCC2)O1 (configuration not stated),Percent Effect,"30.3 µM, […]",19.04%
Cc1nc(NCCCn2cccn2)c2c(n1)c(C)nn2C,Percent Effect,"30.3 µM, […]",-31.03%
O=C(CNC(=O)c1cnc2ccccc2c1O)NCCCn1ccnc1,Percent Effect,"30.3 µM, […]",15.36%
CN(C)C[C@@H]1CN(C2CCN(c3ccccc3Cl)CC2)C[C@@H]1CO,Percent Effect,"30.3 µM, […]",52.98%
CN(CCO)C[C@@H]1CN(C(=O)c2c(F)cccc2Cl)C[C@@H]1CO,Percent Effect,"30 µM, 30.03 µM",27.13%
CN(CCO)C[C@@H]1CN(Cc2ccccc2-c2ccccc2)C[C@@H]1CO,Percent Effect,"30.3 µM, […]",83.9%
CN1CCN(C[C@@H]2CN(C3Cc4ccccc4C3)C[C@@H]2CO)CC1,Percent Effect,"30.3 µM, […]",4.168%
Cc1cc(F)ccc1N1CCC(N2C[C@@H](C)[C@@](C)(O)C2)CC1,Percent Effect,"30.3 µM, […]",44.3%
CN(C)C[C@@H]1CN(C(=O)c2cc(F)ccc2F)C[C@@H]1CO,Percent Effect,"30.3 µM, […]",22.29%
Cc1cc(F)ccc1N1CCC(N2C[C@@H](CN(C)C)[C@@H](CO)C2)CC1,Percent Effect,"30.3 µM, […]",95.44%
Cc1ccccc1CN1C[C@@H](CN(C)CCO)[C@@H](CO)C1,Percent Effect,"30.3 µM, […]",5.953%
CN(C)C[C@@H]1CN(C(=O)Cc2ccccc2)C[C@@H]1CO,Percent Effect,"30.3 µM, […]",22.9%
CN(CCO)C[C@@H]1CN(Cc2ccccc2C#N)C[C@@H]1CO,Percent Effect,"30.3 µM, […]",12.29%
CN(CCO)C[C@@H]1CN(C2CCN(c3ccccc3Cl)CC2)C[C@@H]1CO,Percent Effect,"30.3 µM, […]",89.6%
CN(CCO)C[C@@H]1CN(C(=O)Cc2ccc3ccccc3c2)C[C@@H]1CO,Percent Effect,"30.3 µM, […]",-1.562%
O=C(NCCSCc1ccco1)c1ccc(N2CCOCC2)cc1,Percent Effect,"30.3 µM, […]",-4.352%
